Data from PubChem BioAssay.
Active and inactive are the calls of the source.

Key:
[1] = E. coli DRC41 culture turbidity changes, primary screen, E. coli filamentation inducer project, strain DRC41, OD650, 48 h (AID 1152);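 further: E. coli MC1000 strain DRC41 lacking acrAB efflux pump and sulA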; conditions: E. coli DRC41 (acrAB sulA), higher = more signal, called active from +8 up or from −8 down
[2] = small-molecule binders of probe aLefty1, primary screen, biochemical, small-molecule microarray, 635/667 nm fluorescence (AID 1153); conditions: higher = more signal;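 further: score merges spot fluorescence with signal-to-noise ratio from the scanned slide images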
[3] = PSAC antagonists in infected red cells, primary screen, cell-based, P. falciparum Indochina, OD700, 1 h (AID 1154); conditions: P. falciparum Indochina infected RBC osmotic lysis, higher = more signal, called active from +8 up or from −8 down
[4] = PSAC antagonists in infected red cells, primary screen, cell-based, P. falciparum Indochina, OD700, 2 h (AID 1155);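 further: lysis reports solute entry through the parasite surface anion channel PSAC; channel blockers reduce lysis of infected cells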; conditions: P. falciparum Indochina infected erythrocytes, osmotic lysis OD700; higher = more signal, called active from +8 up or from −8 down
[5] = osmotic lysis modulators in infected erythrocytes, primary screen, PSAC antagonist project, cell-based, P. falciparum Indochina, OD700, 3 h (AID 1156); conditions: higher = more signal, called active from +8 up or from −8 down
[6] = PSAC antagonists in infected red cells, primary screen, cell-based, P. falciparum Indochina, OD700, 18 h (AID 1157); conditions: P. falciparum Indochina infected erythrocytes, osmotic lysis OD700, 18 h; higher = more signal, called active from +8 up or from −8 down
[7] = modulators of S6 phosphorylation in cells, primary screen, cell-based, A549, cytoblot, luminescence, serum-stimulated (AID 1158); conditions: A549 phospho-S6 cytoblot, 5 h, higher = more signal;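 further: serum-stimulated A549 lung adenocarcinoma cells; signal is phosphorylated S6 detected by cytoblot immunostaining with HRP secondary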
[8] = target: NADPH oxidase 2 (Homo sapiens) (UniProt P04839); assay: NOX2-dependent H2O2 signal modulators, primary screen, NOX inhibitor project, cell-based, HEK293-NOX2, PMA-stimulated, Amplex Red fluorescence (AID 1159); conditions: 45 min, higher = more signal, called active from +8 up or from −8 down; further: test concentration not given here
Chain of NADPH oxidase 2 (Homo sapiens) (P04839 whole entry, looked up): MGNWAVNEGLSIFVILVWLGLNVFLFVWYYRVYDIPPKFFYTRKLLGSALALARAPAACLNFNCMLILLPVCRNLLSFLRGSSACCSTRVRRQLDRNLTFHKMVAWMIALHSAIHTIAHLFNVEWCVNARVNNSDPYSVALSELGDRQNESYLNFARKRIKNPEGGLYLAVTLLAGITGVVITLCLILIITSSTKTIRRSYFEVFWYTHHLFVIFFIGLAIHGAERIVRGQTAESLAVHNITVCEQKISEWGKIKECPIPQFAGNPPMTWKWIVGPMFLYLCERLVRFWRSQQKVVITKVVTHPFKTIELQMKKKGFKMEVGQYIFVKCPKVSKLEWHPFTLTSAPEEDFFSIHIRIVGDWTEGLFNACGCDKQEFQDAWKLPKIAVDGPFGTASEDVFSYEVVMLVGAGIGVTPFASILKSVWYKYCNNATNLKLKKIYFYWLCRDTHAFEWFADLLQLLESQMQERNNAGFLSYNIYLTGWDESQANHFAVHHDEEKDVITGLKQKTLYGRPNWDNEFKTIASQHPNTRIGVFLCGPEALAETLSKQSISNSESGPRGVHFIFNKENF

[9] = target: NADPH oxidase 4 (Homo sapiens) (UniProt Q9NPH5); assay: NOX4-dependent H2O2 signal modulators, primary screen, NOX inhibitor project, cell-based, HEK293-NOX4, tetracycline-induced, Amplex Red fluorescence (AID 1160); conditions: 45 min, higher = more signal, called active from +8 up or from −8 down
Chain of NADPH oxidase 4 (Homo sapiens) (Q9NPH5 whole entry, looked up): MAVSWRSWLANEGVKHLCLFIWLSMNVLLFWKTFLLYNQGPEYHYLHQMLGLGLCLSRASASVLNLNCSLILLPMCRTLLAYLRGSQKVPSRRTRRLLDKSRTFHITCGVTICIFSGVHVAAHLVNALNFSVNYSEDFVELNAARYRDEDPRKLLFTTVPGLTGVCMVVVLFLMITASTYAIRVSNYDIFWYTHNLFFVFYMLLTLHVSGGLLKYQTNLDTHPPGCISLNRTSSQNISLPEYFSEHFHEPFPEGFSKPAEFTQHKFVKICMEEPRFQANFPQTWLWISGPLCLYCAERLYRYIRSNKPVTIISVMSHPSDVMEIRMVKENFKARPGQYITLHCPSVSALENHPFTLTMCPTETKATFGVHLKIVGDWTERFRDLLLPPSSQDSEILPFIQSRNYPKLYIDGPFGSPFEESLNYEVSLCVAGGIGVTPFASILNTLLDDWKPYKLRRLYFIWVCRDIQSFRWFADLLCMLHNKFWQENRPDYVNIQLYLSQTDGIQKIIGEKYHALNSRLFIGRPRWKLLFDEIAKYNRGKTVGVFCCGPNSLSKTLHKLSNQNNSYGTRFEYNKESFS

[10] = target: NADPH oxidase 5 (Homo sapiens) (UniProt Q96PH1); assay: NOX5-dependent H2O2 signal modulators, primary screen, NOX inhibitor project, cell-based, HEK293-NOX5, Amplex Red fluorescence (AID 1161); conditions: HEK293-NOX5, ionomycin, 45 min, higher = more signal
Chain of NADPH oxidase 5 (Homo sapiens) (Q96PH1 whole entry, looked up): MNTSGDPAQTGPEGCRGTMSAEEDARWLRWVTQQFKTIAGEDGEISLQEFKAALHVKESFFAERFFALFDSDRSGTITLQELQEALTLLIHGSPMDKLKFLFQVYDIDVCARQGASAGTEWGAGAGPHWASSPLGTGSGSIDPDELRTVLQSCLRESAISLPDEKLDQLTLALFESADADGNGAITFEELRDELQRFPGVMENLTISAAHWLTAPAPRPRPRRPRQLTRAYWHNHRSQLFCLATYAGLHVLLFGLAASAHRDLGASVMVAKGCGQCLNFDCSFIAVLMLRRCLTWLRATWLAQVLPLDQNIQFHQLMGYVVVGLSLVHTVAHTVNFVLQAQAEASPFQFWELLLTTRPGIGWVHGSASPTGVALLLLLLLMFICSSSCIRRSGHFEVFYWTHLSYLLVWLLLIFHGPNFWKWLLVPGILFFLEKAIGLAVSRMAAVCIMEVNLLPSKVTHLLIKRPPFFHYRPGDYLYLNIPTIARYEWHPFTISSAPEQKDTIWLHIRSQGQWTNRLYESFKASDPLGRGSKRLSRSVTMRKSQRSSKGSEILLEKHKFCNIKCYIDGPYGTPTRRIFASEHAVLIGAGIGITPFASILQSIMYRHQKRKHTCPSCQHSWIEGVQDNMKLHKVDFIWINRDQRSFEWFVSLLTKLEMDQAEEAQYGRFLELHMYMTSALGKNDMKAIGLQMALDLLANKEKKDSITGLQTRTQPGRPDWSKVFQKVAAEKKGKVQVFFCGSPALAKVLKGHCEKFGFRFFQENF

[11] = A549 cell viability effects, profiling panel, calcein-AM fluorescence, 48 h, basal (AID 1162); conditions: higher = more signal; further: test concentration not given here
[12] = adipocyte viability effects, profiling panel, cell-based, 3T3-L1 adipocytes, calcein-AM fluorescence, 48 h, basal (AID 1163); conditions: 3T3-L1 adipocytes viability, higher = more signal; further: test concentration not given here
[13] = HepG2 cell viability effects, profiling panel, calcein-AM fluorescence, 48 h, basal (AID 1164); conditions: higher = more signal; further: test concentration not given here
[14] = MM1S cell viability effects, profiling panel, calcein-AM fluorescence, 48 h, basal (AID 1165); conditions: higher = more signal;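 further: viability of MM1S multiple myeloma cells under basal unstimulated conditions; test concentration not given here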
[15] = basal RPMI8226 viability, no added stimulus, profiling panel, cell-based, calcein-AM fluorescence, 48 h, PK04 Diversity Set (AID 1166); conditions: RPMI8226 myeloma viability, higher = more signal;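 further: cells grown under basal conditions without added stimulus; test concentration not given here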
[16] = basal HepG2 mitochondrial membrane potential changes, profiling panel, cell-based, JC-1 fluorescence, 24 h, 100 nL compound (AID 1167); conditions: higher = more signal; further: test concentration not given here
[17] = basal 3T3-L1 adipocyte mitochondrial potential changes, profiling panel, cell-based, JC-1 fluorescence, 3T3-L1 adipocytes, 24 h, 100 nL compound (AID 1168); conditions: JC-1 mitochondrial fluorescence, higher = more signal, called active from +8 up or from −8 down; further: test concentration not given here
[18] = basal RPMI8226 mitochondrial membrane potential changes, profiling panel, cell-based, JC-1 fluorescence, 24 h, 100 nL compound (AID 1169); conditions: RPMI8226 myeloma, JC-1 mitochondrial potential fluorescence, higher = more signal; further: test concentration not given here
[19] = basal MM1S mitochondrial membrane potential changes, profiling panel, cell-based, JC-1 fluorescence, 24 h, 100 nL compound (AID 1170); conditions: higher = more signal; further: test concentration not given here
[20] = A549 lung cancer cell viability effects, profiling panel, resazurin fluorescence, 24 h, PK04 Diversity Set (AID 1171); conditions: higher = more signal, called active from +8 up or from −8 down; further: test concentration not given here

SMILES	z-score [1]	composite z-score [2]	z-score [3]	z-score [4]	z-score [5]	z-score [6]	z-score [7]	z-score [8]	z-score [9]	z-score [10]	z-score [11]	z-score [12]	z-score [13]	z-score [14]	z-score [15]	z-score [16]	z-score [17]	z-score [18]	z-score [19]	z-score [20]
CC(C)(C)OC(=O)CC[C@]1(C(=O)N2CCOCC2)N=C(c2ccc(OCCCO)cc2)O[C@H]1c1ccccc1N=[N+]=[N-]	1.52 (inactive)	0.171	33 (active)	31.2 (active)	1.75 (inactive)	2.8 (inactive)	-0.435	-1.71 (inactive)	-0.279 (inactive)	-1.94	0.901	0.232	0.556	-0.474	-0.337	1.27	3.46 (inactive)	-0.252	0.103	1.03 (inactive)
C[N+](C)(C)CCCC[C@@H]1NC(=O)[C@H]2C[C@@H](C(=O)NCCCCCCNC(=O)CS)[C@@H](c3cccc(OCCO)c3)N2C1=O	0.415 (inactive)	0.0774	3.29 (inactive)	0.679 (inactive)	1.8 (inactive)	0.0805 (inactive)	0.0934	1.18 (inactive)	0.639 (inactive)	1.24	-1.42	-0.132	-0.153	0.0157	-0.682	0.325	0.0973 (inactive)	-0.277	-0.326	-0.257 (inactive)
C=C(CCCC)/C(=C/C[C@@H](OC(C)=O)c1ccc(OCCO)cc1)c1cnc2ccccc2c1	1.04 (inactive)	0.0038	24 (active)	6.92 (inactive)	2.09 (inactive)	1.34 (inactive)	0.684	-1.98 (inactive)	-0.0832 (inactive)	-2.21	2.57	0.197	1.12	-1.27	-0.0971	1.65	-0.38 (inactive)	-0.364	-1.16	0.775 (inactive)
COCCCNC(=O)[C@@H]1c2ccccc2C(=O)N(Cc2ccccc2Cl)[C@H]1c1ccc(CO)cc1	2.51 (inactive)	-0.121	1.62 (inactive)	0.293 (inactive)	0.621 (inactive)	0.11 (inactive)	-0.0671	-0.285 (inactive)	0.986 (inactive)	0.306	0.897	-0.137	1.84	0.448	1.28	2.87	0.385 (inactive)	-0.21	0.418	-0.028 (inactive)
COc1cc2c(cc1OC)CN(C(=O)[C@H]1[C@@H]3C(=O)O[C@@H](c4ccccc4)[C@@H](c4ccccc4)N3[C@@H](c3ccc(O)cc3)[C@]13C(=O)Nc1ccccc13)CC2	-0.444 (inactive)	0.0036	0.734 (inactive)	-0.397 (inactive)	-0.473 (inactive)	0.801 (inactive)	0.0493	0.96 (inactive)	0.754 (inactive)	1.37	-0.214	-0.843	0.394	-0.723	-1.47	-1.2	0.977 (inactive)	-0.542	-0.594	-0.0574 (inactive)
CC(C)N1C(=O)C[C@@](C(=O)NCC(F)(F)F)(c2ccc([N+](=O)[O-])cc2)[C@H]1c1ccc(CO)cc1	1.09 (inactive)	-0.101	0.642 (inactive)	-0.558 (inactive)	0.533 (inactive)	-1.68 (inactive)	2.47	0.271 (inactive)	0.465 (inactive)	-0.127	1.41	1.13	-0.0704	-0.464	-1.66	0.868	-0.502 (inactive)	-0.564	-1.51	0.201 (inactive)
C=C(COC)/C(=C/C[C@@H](OC(C)=O)c1ccc(OCCO)cc1)c1cnc2ccccc2c1	2.11 (inactive)	0.127	20.2 (active)	3.53 (inactive)	0.844 (inactive)	-0.282 (inactive)	1.81	-2.04 (inactive)	-0.287 (inactive)	-1.08	2.32	1.86	0.109	-0.83	-0.175	2.42	-0.502 (inactive)	-0.612	-0.701	0.0521 (inactive)
CC(C)NC(=O)[C@@]1(c2ccc([N+](=O)[O-])cc2)CC(=O)N(C2CCCCC2)[C@@H]1c1ccc(CO)cc1I	1.36 (inactive)	0.533	15.8 (active)	2.08 (inactive)	1.07 (inactive)	0.966 (inactive)	-0.0892	0.824 (inactive)	-1.57 (inactive)	1.45	1.92	1	0.243	-2.24	-2.58	1.29	0.484 (inactive)	-0.169	0.521	0.465 (inactive)
CC(C)C[C@@H]1NC(=O)[C@@H]2C[C@H](C(=O)O)[C@H](c3cccc(OCCO)c3)N2C1=O	0.649 (inactive)	-0.0966	3.95 (inactive)	0.373 (inactive)	-0.917 (inactive)	0.0571 (inactive)	-0.129	1.34 (inactive)	0.663 (inactive)	2.01	0.196	0.237	-0.404	0.101	-0.57	0.555	-0.531 (inactive)	0.719	0.897	0.0499 (inactive)
COC(=O)[C@@]1(Cc2ccc(OC)cc2)[C@H]2c3cc(C(=O)N(C)C)n(Cc4ccccn4)c3C[C@H]2CN1C(=O)c1ccccc1	-1.76 (inactive)	0.771	1.63 (inactive)	0.463 (inactive)	1.01 (inactive)	0.863 (inactive)	0.704	0.188 (inactive)	-1.32 (inactive)	-2.73	-0.865	0.626	-0.319	-0.684	-1.31	2.05	-1.46 (inactive)	0.155	0.016	-0.793 (inactive)
COC(=O)C(CC#Cc1ccc2c(c1)[C@]1(C(=O)N2)[C@H](C(=O)Nc2nc3ccccc3s2)[C@H]2C(=O)O[C@H](c3ccccc3)[C@H](c3ccccc3)N2[C@@H]1c1ccccc1OCCO)C(=O)OC	-0.839 (inactive)	0.284	4.9 (inactive)	2.16 (inactive)	-0.174 (inactive)	1.69 (inactive)	-0.333	1.28 (inactive)	0.252 (inactive)	0.774	-0.231	0.728	0.0091	-0.426	-2.6	-2.7	-0.502 (inactive)	-1.17	-1.63	-0.367 (inactive)
COC(=O)[C@@]1(Cc2ccc(OC)cc2)[C@H]2c3cc(C(=O)N(C)C)n(Cc4ccc(S(C)(=O)=O)cc4)c3C[C@H]2CN1C(=O)c1ccccc1	-0.752 (inactive)	1.06	1.85 (inactive)	0.451 (inactive)	0.954 (inactive)	-0.336 (inactive)	4.44	1.04 (inactive)	1.74 (inactive)	-3.36	2.88	0.449	1.13	0.636	1.51	3.14	-0.572 (inactive)	0.484	-1.11	0.0073 (inactive)
CCCC#C[Si](O[C@H](CC)c1cn(Cc2cccc(Cl)c2)nn1)(C(C)C)C(C)C	1.68 (inactive)	0.171	0.131 (inactive)	0.659 (inactive)	-0.871 (inactive)	0.283 (inactive)	-0.131	0.041 (inactive)	0.076 (inactive)	0.842	1.19	-1.07	1.58	-1.07	-0.223	-0.742	-0.228 (inactive)	-0.112	-0.916	0.158 (inactive)
CCS[C@H]1[C@@H](C(=O)O)[C@H](c2ccc(C)cc2)N(S(=O)(=O)c2ccc(C)cc2)[C@@H]1CC	0.409 (inactive)	0.157	1.56 (inactive)	1.02 (inactive)	-0.129 (inactive)	0.831 (inactive)	-0.0726	0.983 (inactive)	-0.149 (inactive)	0.271	-0.408	-0.507	1.36	0.412	0.458	0.922	0.337 (inactive)	0.551	-1.88	-0.545 (inactive)
C=CCOC(=O)[C@H]1[C@@H]2C(=O)O[C@@H](c3ccccc3)[C@@H](c3ccccc3)N2[C@@H](c2ccc(OCCOC(=O)[C@H]3C[C@H]4C(=O)N[C@@H](CCCCN(C)C)C(=O)N4[C@H]3c3ccc(O)cc3)cc2)[C@]12C(=O)Nc1ccc(I)cc12	-0.635 (inactive)	0.461	5.21 (inactive)	1.13 (inactive)	-0.286 (inactive)	0.522 (inactive)	-0.236	2.18 (inactive)	1.06 (inactive)	1.72	-0.041	-0.032	-0.959	-0.203	0.427	0.75	-0.623 (inactive)	0.742	0.192	-0.708 (inactive)
O=C(CS)NCCCCCCNC(=O)[C@@H]1C[C@@H]2C(=O)N[C@@H](Cc3ccccc3)C(=O)N2[C@@H]1c1cccc(OCCO)c1	-0.92 (inactive)	-0.073	4.39 (inactive)	0.198 (inactive)	0.839 (inactive)	0.0799 (inactive)	-0.775	1.75 (inactive)	0.728 (inactive)	-0.131	-0.55	0.363	0.371	-0.204	0.537	-1.28	0.476 (inactive)	0.198	-0.143	-0.436 (inactive)
CC(C)C[C@@H]1NC(=O)[C@H](C(C)C)NC(=O)[C@@]23C(=O)N[C@@H](Cc4ccccc4)C2[C@H](C)[C@@]2(C)O[C@H]2C3/C=C/CC/C=C/CNC1=O (stereo not given in full)	-0.62 (inactive)	0.131	4.9 (inactive)	0.538 (inactive)	0.841 (inactive)	0.771 (inactive)	0.116	-0.159 (inactive)	0.338 (inactive)	-0.477	-0.642	1.39	-0.504	-0.359	-0.789	-0.0491	-0.321 (inactive)	0.0651	1.72	0.612 (inactive)
COC(=O)[C@H](Cc1ccccc1)N[C@@H](/C=C/C1CC1)[C@H](O)Cc1ccccc1	0.0327 (inactive)	-0.239	0.738 (inactive)	0.229 (inactive)	-0.592 (inactive)	0.428 (inactive)	-0.162	0.42 (inactive)	-0.135 (inactive)	-1.41	0.168	-0.0648	-0.438	-0.608	-0.507	-0.908	-0.124 (inactive)	-1.17	-0.594	0.778 (inactive)
